# Rows were chosen to be rich in hits. Some 32% of all compounds tested hit in one or more screens of this group.
# CYP2C9 activ: human CYP2C9 activators, primary screen, biochemical, luminescence. Cytochrome P450 2C9 (Homo sapiens), P11712. recombinant CYP2C9, luciferin-H conversion; active compounds read high; factor 1 = untreated enzyme, 0 = blocked. activation factor at 5 µM. 96,000 compounds, 1.4% hits;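 active = activation factor of 2 or more for CYP2C9 at a 5 µM dose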;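 note: 0 = sulfaphenazole-blocked wells and 1 = vehicle-only wells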
# Target sequence (P11712 whole entry, looked up): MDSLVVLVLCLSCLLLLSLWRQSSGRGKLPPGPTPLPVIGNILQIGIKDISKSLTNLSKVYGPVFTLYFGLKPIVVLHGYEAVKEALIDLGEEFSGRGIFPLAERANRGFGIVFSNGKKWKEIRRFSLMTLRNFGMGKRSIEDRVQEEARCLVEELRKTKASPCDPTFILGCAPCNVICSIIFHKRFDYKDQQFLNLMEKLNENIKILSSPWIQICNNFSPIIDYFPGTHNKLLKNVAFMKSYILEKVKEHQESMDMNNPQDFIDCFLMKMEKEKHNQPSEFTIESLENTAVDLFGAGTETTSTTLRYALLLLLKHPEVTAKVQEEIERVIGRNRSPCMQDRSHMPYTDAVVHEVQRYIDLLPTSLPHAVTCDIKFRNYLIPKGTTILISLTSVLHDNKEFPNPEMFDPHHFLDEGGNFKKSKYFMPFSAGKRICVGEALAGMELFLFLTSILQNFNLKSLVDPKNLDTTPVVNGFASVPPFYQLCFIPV
# CYP2C9 inh: blockers of cytochrome P450 2C9 activity – biochemical, luminescence, ADME assay, primary screen. inhibition, % at 5 µM. CYP2C9 Supersomes, luciferin-H conversion. P11712. 96,000 compounds, 20% hits;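 active = blocking of liver enzyme CYP2C9 beyond about 50% at 5 µM, limit read from the data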
# CYP2C19 act: human CYP2C19 activators, primary screen, biochemical, luminescence; Cytochrome P450 2C19 (Homo sapiens), P33261; recombinant CYP2C19, luciferin-H EGE luminescence; active compounds read high; 0 = fully inhibited enzyme, 1 = untreated enzyme; activation factor at 5 µM; 96,000 tested, under 10 active; AID 1025, 2008;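 active = activation factor of at least 2 at 5 µM in the primary screen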;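 note: 0 = wells with 2.5 mM tranylcypromine and 1 = vehicle-only wells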
# PostGolgi yeast: phenotypic screen on post-Golgi transport, primary screen; inhibition, % at 10 µM; 98,000 compounds, 0.9% hits; post-Golgi transport phenotypic cell assay;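 note: yeast cells grown in 1536-well plates; yeast grown about 18 h at 30C before absorbance read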
# PostGolgi ctrl: growth inhibition of yeast control strain, primary screen, counter-screen for post-Golgi transport modulator project | efflux-deficient yeast background strain, growth absorbance A615, 16 h | inhibition, % at 10 µM | 98,000 compounds, 5% hits
# CYP2C19 inhib: blockers of cytochrome P450 2C19 activity – biochemical, luminescence, ADME assay, primary screen; 96,000 compounds, 21% hits; inhibition, % at 5 µM; CYP2C19 Supersomes, luciferin-H EGE luminescence, 30 min; P33261;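 active = CYP2C19 inhibition above a set limit at 5 µM in the primary screen, cut at about 50% in these data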;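 note: plate controls were negative control wells for no effect and 2.5 mM tranylcypromine positive control for full effect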
# Active calls of the source: *; . = no result shown. Cut-off read from the data, not from the text of the source, unless noted: active = inhibition above about 30%; inactive = the rest.
SMILES,CYP2C9 activ,CYP2C9 inh,CYP2C19 act,PostGolgi yeast,PostGolgi ctrl,CYP2C19 inhib
COc1cccc(/C=C2/CN(C)CC3=C2OC(N)=C(C#N)C3c2cccc(OC)c2)c1 (stereo not given),.,.,.,8.8,6.3,.
O=S(=O)(c1ccccc1)N1CCN(Cc2ccccc2C(F)(F)F)CC1,0.2,82.6*,0.1,0.0,16.9,93.8*
c1ccc(CCc2nn3c(Cn4cnc5ccccc54)nnc3s2)cc1,0.9,6.2,0.8,-2.9,-13.9,18.2
CCOC(=O)Nc1sc(C)nc1-c1ccccc1,0.8,18.3,0.4,1.8,-3.3,61.0*
Cc1cccc(NC2(C(F)(F)F)N=C(c3ccccc3)NC2=O)n1 (stereo not given),0.9,13.5,0.9,3.6,-3.7,10.3
CC(=O)Nc1ccc(S(=O)(=O)NC(CC(=O)N(C)Cc2ccccc2)C(C)C)cc1 (stereo not given),1,-1.9,0.7,-5.6,-5.4,25.2
CCN1C(=O)/C(=c2\o/c(=C3\C=Cc4ccccc4N3CC)c(=O)n2CC)SC1=S,0.7,32.6,0.7,-3.7,4.0,25.4
Cc1ccc(CCNS(=O)(=O)c2ccc(C)cc2)cc1,0.4,55.0*,0.5,4.6,19.9,52.4*
COC(=O)C1=C(C)NC(C)=C(C(=O)OC)C1c1ccc(NC(C)=O)cc1,0.5,52.5*,0.7,-6.6,11.2,33.0
Cc1csc(=O)n1CCC(=O)O,1.3,-32.9,1.2,-2.2,6.2,-20.0
CCOc1cccc(NC(=O)Cc2cccs2)c1,0.4,57.7*,0.1,-4.4,3.9,86.1*
CCCCn1c(CCC(=O)O)nc2c1c(=O)[nH]c(=O)n2CCC,1.1,-5.3,1,16.8,1.7,-2.7
CC(C)(C)c1cc(-c2ccco2)c(C#N)c(SCC#N)n1,0.1,94.6*,0.6,16.1,13.9,40.5
CCn1c(SCC(=O)NCc2ccco2)nnc1C(C)C,1.3,-26.9,0.9,-9.4,-2.8,10.9
O=C(c1ccc(Cl)c(S(=O)(=O)N2CCCCCC2)c1)N1CCN(c2ccccn2)CC1,0.4,56.8*,0.7,4.3,16.6,25.2
CCOC(=O)C1CCN(S(=O)(=O)c2cccc(-c3cn4cccc(C)c4n3)c2)CC1,0.4,64.3*,0.5,2.6,14.7,52.9*
COCC(=O)NC1CCN(C(=O)NCc2ccccc2)CC1,1.1,-6.2,1,-1.3,14.8,0.0
CCCCOc1ccc(C(=O)OC(C)CN(C)C)cc1 (stereo not given),1,1.8,1,-0.8,-0.8,3.9
C(=N\Nc1ncnc2sc3c(c12)CCC3)/c1cccs1,0.8,21.4,0.8,19.4,34.0*,17.9
COc1ccc(-n2nc(C(=O)NCC(=O)NCC3CCCO3)c3ccccc3c2=O)cc1Cl (stereo not given),0.4,60.5*,0.8,3.7,12.3,15.4
Nc1nnc(SCc2ccc(F)cc2Cl)s1,0.9,11.2,0.1,9.5,-5.0,90.8*
N/C(=N\c1nc(CSc2ccc(Cl)cc2)cc(=O)[nH]1)Nc1cccc2ccccc12,0.8,24.7,0.9,-6.4,4.5,9.0
COC(=O)c1cc(NC(=O)C2COc3ccccc3O2)cc(C(=O)OC)c1 (stereo not given),0.3,72.6*,0.4,1.6,14.0,62.7*
Cc1ccc(-c2nnnn2CS(=O)(=O)c2ccccc2)cc1,1.7,-73.8,0.3,7.8,26.7,67.9*
O=C(O)c1ccc(CN2CCCCC2)o1,1.1,-6.3,1.1,0.8,1.7,-6.0
Cc1cccc(OCC2=N/C(=C\N(C)C)C(=O)O2)c1,0.8,17.1,0.3,2.4,1.8,67.3*
N#Cc1c(-c2ccccc2)cc(-c2ccco2)c(C#N)c1N,0.8,23.6,0.7,9.7,6.1,31.2
O=C(c1cccs1)n1nc(-c2ccco2)nc1SCc1ccccc1,0.8,24.1,0.8,-0.8,5.3,20.8
Oc1ccccc1-c1nc(NCC2CCCO2)c2ccccc2n1 (stereo not given),0.6,40.6,0.9,-2.8,55.9*,8.3

# Screening data: PubChem BioAssay, several laboratories
